Source: PubChem BioAssay
NPC1 promoter act: qHTS Assay for NPC1 Promoter Activators. Huh7 NPC1 promoter luciferase reporter, 24 h. 320,000 compounds, 2.4% hits. AID 485313, 2010. Potency, µM (titrated, usually from 9.22 µM), usual class: activators; further: nearly all actives have a fitted effect of over 60% in size
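Quantitative HTS used a cell-based reporter: Huh7 cells stably bearing the NPC1 promoter upstream of luciferase were treated with compounds for 24 h, and promoter activation was read as luminescence.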
Rab9 prom act: qHTS Assay for Rab9 Promoter Activators; Huh7 Rab9 promoter-luciferase reporter, luminescence, 24 h; Potency, µM (doses to about 9.22 µM), most hits filed as activators; 320,000 compounds, 2.8% hits; further: nearly all actives have a fitted effect of over 60% in size
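Cells were plated at 1500 per well in reduced-serum medium with 10% FBS and left 2 h. Compound in DMSO was then added for 24 h at 37 °C. Reporter signal was read by luminescence after 10 min with luciferase detection reagent.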
ELG1 genotoxic: qHTS screen for small molecules that induce genotoxicity in human embryonic kidney (HEK293T) cells expressing luciferase-tagged ELG1 | Potency, µM (titrated, usually from 46 µM), usual class: activators | HEK293T ELG1-luciferase reporter, luminescence, 16 h | 330,000 compounds, 1.3% hits | AID 504466, 2011; further: nearly all actives have a fitted effect of over 60% in size
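Genotoxicity was scored as increased ELG1-luciferase reporter signal, measured by ONE-Glo luminescence (30 min, room temperature). Compound or vehicle exposure of the HEK293T reporter cells lasted 16 hr at 37°C.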
Luc counter: Counterscreen for Luciferase (Kinase-Glo TM) Inhibition. Potency, µM (titrated, usually from 38.3 µM), hits mostly inhibitors. Luciferin 4-monooxygenase (Photuris pensylvanica), Q27757. 200,000 compounds, 0.28% hits. Kinase-Glo luciferase, ATP luminescence, 8 min. AID 1379, 2008; further: nearly all actives have a fitted effect of over 60% in size
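Compound is pinned into ATP-containing buffer (10 uM ATP, imidazole pH 7.2, 7 mM MgCl2). Kinase-Glo luciferase reagent is then added. Light output is recorded following an 8-min room-temperature incubation.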
FLuc counter: qHTS profiling assay for firefly luciferase inhibitor/activator using purifed enzyme and Km concentrations of substrates (counterscreen for miR-21 project). purified FLuc, Km substrates, luminescence inhibition. Potency, µM (top dose mostly 57.5 µM), hits mostly inhibitors. AID 588342, 2011. 360,000 compounds, 6.9% hits. Luciferin 4-monooxygenase (Photinus pyralis), P08659; further: nearly all actives have a fitted effect of over 55% in size
Target sequence (P08659 whole entry, looked up): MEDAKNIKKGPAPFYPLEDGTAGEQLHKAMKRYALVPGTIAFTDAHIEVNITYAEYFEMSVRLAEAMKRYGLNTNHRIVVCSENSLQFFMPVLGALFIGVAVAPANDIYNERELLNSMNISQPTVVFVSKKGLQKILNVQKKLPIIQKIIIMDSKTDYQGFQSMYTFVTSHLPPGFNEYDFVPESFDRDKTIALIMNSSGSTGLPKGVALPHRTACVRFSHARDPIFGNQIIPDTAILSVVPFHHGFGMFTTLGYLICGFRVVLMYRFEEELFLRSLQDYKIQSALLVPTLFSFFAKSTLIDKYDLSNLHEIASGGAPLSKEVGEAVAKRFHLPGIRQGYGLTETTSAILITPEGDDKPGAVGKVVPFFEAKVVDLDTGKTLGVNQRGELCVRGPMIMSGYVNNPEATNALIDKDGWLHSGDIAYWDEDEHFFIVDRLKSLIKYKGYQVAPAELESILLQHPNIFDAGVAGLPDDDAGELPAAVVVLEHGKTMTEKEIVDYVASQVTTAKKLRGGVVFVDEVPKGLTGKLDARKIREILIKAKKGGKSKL
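Purified P. pyralis luciferase (10nM final) with 10uM D-luciferin and 10uM ATP (Km levels) in 50mM Tris acetate pH 7.5, 10mM Mg acetate, 0.01% Tween-20, 0.05% BSA; qHTS 6-point titration, ~60 µM downward; luminescence read.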
SMN2 splice enh: qHTS Assay for Enhancers of SMN2 Splice Variant Expression. HEK293 SMN2-luciferase splicing reporter, luminescence, 30-36 h. AID 1458, 2008. Potency, µM (top dose mostly 46.1 µM), hits mostly activators. 210,000 compounds, 2.8% hits; further: nearly all actives have a fitted effect of over 55% in size
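HEK293 cells carry an SMN2 minigene-luciferase reporter in which exon 7 inclusion puts luciferase in frame. Cells were seeded at 2000 cells/well, attached for 10-12 hours, then exposed to compounds for 30-36 hours at 37C before ONE-Glo luminescence.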
Large screens that a line does not name were inactive; ! = not active in a repeat. Hits are enriched below; roughly 7.5% of the tested compounds scored in any of these assays. The call rests on the fitted dose curve; in most records, active means well fitted curve in the direction sought with a large enough effect; inconclusive means small, poorly fitted or top-dose-only effect, or another doubt; inactive means no such curve, though single readings can be large; an effect the other way counts as inactive or inconclusive.

O=C(NC1CCCCCC1)C(=S)NCc1ccccc1	Rab9 prom act inconclusive, FLuc counter 21µM
Cc1ccc(Nc2nc(N/N=C/c3c[nH]c4ccccc34)nc(N3CCOCC3)n2)cc1	FLuc counter inconclusive
COc1cccc(-c2nnc(-c3ccccc3NC(=O)c3ccc(C(C)(C)C)cc3)o2)c1	FLuc counter 2.4µM (no result: Luc counter, SMN2 splice enh)
O=C(CC1Nc2ccccc2NC1=O)c1ccccc1 (stereo not given)	NPC1 promoter act inconclusive, Rab9 prom act 2.51µM, ELG1 genotoxic 9.2µM, Luc counter inconclusive, FLuc counter 3.01µM, SMN2 splice enh 12.6µM
COc1ccccc1Nc1nnc(SCC(=O)c2cc(C)n(CC3CCCO3)c2C)s1 (stereo not given)	FLuc counter inconclusive
CCc1ccc(NC(=O)CN(C)S(=O)(=O)c2ccc3c(c2)c(=O)n(C)c(=O)n3C)cc1	none (no result: NPC1 promoter act, Rab9 prom act, ELG1 genotoxic, Luc counter)
Cc1ccc2c(=O)cc(C(=O)Nc3nc4ccc(Cl)cc4s3)oc2c1C	none (no result: NPC1 promoter act, Rab9 prom act, ELG1 genotoxic, Luc counter)
c1ccc(-c2csc(NC3=NCCCCC3)n2)cc1	Rab9 prom act inconclusive, ELG1 genotoxic inconclusive, FLuc counter 19µM, SMN2 splice enh 11µM
C/C(=C\C(=O)c1ccc(Br)cc1)Nc1ccc(Cl)cc1	ELG1 genotoxic inconclusive, FLuc counter 27µM (no result: SMN2 splice enh)
CCOC(=O)C1(Cc2ccccc2)CCCN(C(=O)C=C(C)C)C1 (stereo not given)	NPC1 promoter act inconclusive, Rab9 prom act 3.5µM, ELG1 genotoxic inconclusive, FLuc counter 17µM (no result: Luc counter, SMN2 splice enh)
COc1ccc(-n2nc3ccc(N)cc3n2)cc1Cl	ELG1 genotoxic inconclusive, FLuc counter 1.5µM (no result: Luc counter, SMN2 splice enh)
CCN(CC)c1ccc2cc(-c3nc4ccccc4n3C)c(=O)oc2c1	NPC1 promoter act inconclusive, ELG1 genotoxic inconclusive, FLuc counter 1.9µM, SMN2 splice enh inconclusive
O=C1C2C3C=CC(CC3)C2C(=O)N1/N=C/c1c[nH]c2ccccc12 (stereo not given)	NPC1 promoter act inconclusive, Rab9 prom act inconclusive, FLuc counter 9.53µM
CC(C)(C)c1ccc(-c2csc(NNC3=NCCCCC3)n2)cc1	ELG1 genotoxic inconclusive, FLuc counter 15µM
COc1cc2c(cc1NC(=O)C(C)OC(=O)C1CC(=O)N(Cc3ccco3)C1)oc1ccccc12 (stereo not given)	NPC1 promoter act inconclusive, Rab9 prom act inconclusive, ELG1 genotoxic 21µM, FLuc counter inconclusive
Cc1ccc(-c2cn3ccc(C)cc3n2)cc1	FLuc counter 0.15µM, SMN2 splice enh 0.25µM (no result: NPC1 promoter act, Rab9 prom act, ELG1 genotoxic, Luc counter)
C/C(=N\Nc1nc2ccccc2[nH]1)c1ccccn1	NPC1 promoter act inconclusive, ELG1 genotoxic 2.51µM, FLuc counter 0.849µM (no result: Luc counter, SMN2 splice enh)
Brc1ccc(-c2csc(NNC3=NCCCCC3)n2)cc1	FLuc counter 19µM (no result: Luc counter, SMN2 splice enh)
COc1cccc(C(=O)Nc2ccc(-c3nc4ccc(C)cc4s3)cc2)c1OC	none (no result: NPC1 promoter act, Rab9 prom act, ELG1 genotoxic, Luc counter, SMN2 splice enh)
Cc1ccnc(NC(=O)COc2ccc(Cl)cc2)n1	ELG1 genotoxic inconclusive, FLuc counter 23.9µM (no result: Luc counter, SMN2 splice enh)
COc1ccc(C2N(C(=O)N(C)C)CCN2S(=O)(=O)c2ccc(OC)cc2)cc1 (stereo not given)	none (no result: Luc counter, SMN2 splice enh)
O=C(COC(=O)c1cccs1)c1ccccc1	NPC1 promoter act inconclusive, Rab9 prom act 3.98µM, FLuc counter 0.849µM
O=C(NNC(=O)C1C2CCC(C2)C1C(=O)O)c1ccc(Br)o1 (stereo not given)	none
CSc1ncc2c(n1)-c1ccccc1N(Cc1ccccc1C)S2(=O)=O	none (no result: NPC1 promoter act, Rab9 prom act, ELG1 genotoxic, Luc counter, SMN2 splice enh)
COc1ccc(-c2cc(C(=O)Nc3ccc(C)c(C)c3)no2)cc1	none (no result: Luc counter, SMN2 splice enh)
O=C1NN(c2ccc(Cl)c(Cl)c2)C(=O)/C1=C/c1ccc(-c2ccccc2C(=O)O)o1	FLuc counter inconclusive (no result: Luc counter, SMN2 splice enh)
COc1cccc(NC(=O)Nc2ccccc2Br)c1	Rab9 prom act inconclusive, FLuc counter 12µM (no result: SMN2 splice enh)
O=C(NNC(=O)c1ccc(O)cc1O)c1ccc(Cl)cc1	ELG1 genotoxic inconclusive, FLuc counter inconclusive
COc1ccc(-c2ccc(SCC(=O)c3ccc(F)cc3)nn2)cc1OC	FLuc counter 13µM
CN(C)c1ccc(C2C3CCCc4ccccc4C3=NN2C)cc1 (stereo not given)	NPC1 promoter act inconclusive, Rab9 prom act 3.16µM, FLuc counter 19µM (no result: Luc counter, SMN2 splice enh)
O=C(NC1CCCCC1)C(=S)NCc1ccccc1	NPC1 promoter act inconclusive, Rab9 prom act inconclusive, FLuc counter 21µM, SMN2 splice enh inconclusive
C/C(=N\Nc1nc2ccccc2[nH]1)c1cc2ccccc2o1	Rab9 prom act inconclusive, ELG1 genotoxic inconclusive, FLuc counter 2.39µM, SMN2 splice enh 12.6µM
CC(NC(=O)COC(=O)c1ccc(CO)cc1)C1CC2CCC1C2 (stereo not given)	none (no result: Luc counter, SMN2 splice enh)
CSCCC(NC(=O)c1cccc(C)c1)C(=O)NNC(=O)c1cccs1 (stereo not given)	none (no result: NPC1 promoter act, Rab9 prom act, Luc counter, FLuc counter, SMN2 splice enh)
Cn1ccc(-c2cc(C(=O)O)c3ccccc3n2)n1	FLuc counter inconclusive
NNC(=O)Cn1c(COc2ccc(Cl)cc2)nc2ccccc21	FLuc counter 12µM
O=C(COn1nnc2ccccc21)NCC1CCCCC1	ELG1 genotoxic 12.6µM, FLuc counter 16.9µM
Cc1cc(/C(N)=N/OC(=O)c2ccccc2Cl)no1	NPC1 promoter act 1.1µM, Rab9 prom act 0.5µM, ELG1 genotoxic inconclusive, FLuc counter 1.7µM (no result: Luc counter, SMN2 splice enh)
COCc1c(C(=O)N/N=C/c2ccncc2)nnn1-c1nonc1N	none (no result: Luc counter, SMN2 splice enh)
COc1cccc(/C=C2\C(=O)C(=O)c3ccccc32)c1	FLuc counter 21µM
O=C(NCCCN1CCOCC1)c1sc2cc(F)ccc2c1Cl	Rab9 prom act inconclusive, FLuc counter inconclusive
COCOc1ccc(OC)cc1C(=O)/C=C/c1ccc(OC)c(Br)c1	none (no result: NPC1 promoter act, Rab9 prom act, ELG1 genotoxic, FLuc counter)
CN(Cc1ccccc1)C(=O)CN1C(=O)CSc2ccc(S(=O)(=O)N3CCOCC3)cc21	none (no result: NPC1 promoter act, Rab9 prom act, ELG1 genotoxic, Luc counter, SMN2 splice enh)
Cc1ccc(CN=C2Nc3ccccc3CS2)cc1	NPC1 promoter act 0.501µM, Rab9 prom act 0.447µM, ELG1 genotoxic 2.59µM, FLuc counter 0.601µM, SMN2 splice enh 7.94µM
